These results are taken from publication PMC7819943, “Rice protein-binding microarrays: a tool to detect cis-acting elements near promoter regions in rice”.

In all, about 68,000 sequences were measured (“fluorescence intensity (a.u.)”: median about 9,100, highest 2% from about 16,000 on). This excerpt belongs to a sample that is enriched for the highest values.

Sequence of OsWRKY34 (Q0JBA9 entry or part of it): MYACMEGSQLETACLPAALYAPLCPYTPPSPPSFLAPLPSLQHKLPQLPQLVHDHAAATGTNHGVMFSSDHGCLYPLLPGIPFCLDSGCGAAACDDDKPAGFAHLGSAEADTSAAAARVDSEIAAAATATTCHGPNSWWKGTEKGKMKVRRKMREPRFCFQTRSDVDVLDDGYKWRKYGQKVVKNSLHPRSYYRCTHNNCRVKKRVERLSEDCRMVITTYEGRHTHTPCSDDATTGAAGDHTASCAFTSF

The assay addresses OsWRKY34 (Oryza sativa, UniProt Q0JBA9 1-250). Nature of the assay: protein-binding microarray (RPBM); PBS, 2% BSA, 51.3 ng/ul salmon testes DNA, 50 uM zinc acetate, 200 nM TF, 25 C, 1 h; high values mean tight binding. As to conditions: protein: recombinant; tags: N-terminal polyhistidine and DsRed monomer fusion (pET32a); label: CyDye5-dUTP incorporated in the synthesized complementary strand; 3' TTTTT single-stranded linker to array surface; dsDNA, one strand shown. Summed up: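 For the binding signal, per-feature fluorescence intensity was read in arbitrary units on an Axon 4000B scanner. Before scanning, a 2% BSA-blocked custom Agilent array made double-stranded with Cy5-dUTP was washed after 1 h at 25 °C with 200 nM protein and 50 µM zinc acetate. The proteins were Ni–NTA-purified transcription factors with N-terminal polyhistidine and DsRed fusions, expressed in E. coli BL21-CodonPlus.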
“CTCCTCGGGCTAAAAGTGGTAATACGCGTTTCTCAAGCTTCGGAGTCACCTAGTGCAG”: the binding signal was 9930 fluorescence intensity (a.u.). Regarding “TGCGGATGGGATGGAGAGCGCAGGAGGGGTGGGTTGTTGTCGGAGTCACCTAGTGCAG”, the binding signal is 10800 fluorescence intensity (a.u.).

Turning to “TTTCATCAATTGCCTCTTGTATCAGCTACTATGCAATATACGGAGTCACCTAGTGCAG”, the binding signal is 8850 fluorescence intensity (a.u.). Under “TTCTCTGTTTCTTCTGCCTTCACCACCTGCTCCACATTTTCGGAGTCACCTAGTGCAG” stands 10900 fluorescence intensity (a.u.); under “CAAAACAGCCGCGTTTTGGCTCACTAGTCACTTGTTTGACCGGAGTCACCTAGTGCAG”, 9710 fluorescence intensity (a.u.). Under “GATGTGTTGGCTGTCTTTGTTTTTTTTTTCCTGGTTTACCCGGAGTCACCTAGTGCAG” stands 14000 fluorescence intensity (a.u.); under “AGTTGATCGCGGTCAAATCGTCACGTTAGTTGAACCCGGTCGGAGTCACCTAGTGCAG”, 8260 fluorescence intensity (a.u.); under “GAACGGTCAAACATGTGTTAAAAAGTCAACGGTGTTAAACCGGAGTCACCTAGTGCAG”, 9470 fluorescence intensity (a.u.). “GGATTTCCTGGGCGGGCGGGGCGCGGATAAGGGGTGTGTGCGGAGTCACCTAGTGCAG”: the binding signal is 17000 fluorescence intensity (a.u.). As for “CTCTCTCTCTCTCTCTCTCTCTCTCTCCAACGCGCGCGCGCGGAGTCACCTAGTGCAG”, the binding signal is 8700 fluorescence intensity (a.u.). Under “AACAATCACCTAGGCTAAATGTTACTTCCTCCGTTTCACACGGAGTCACCTAGTGCAG” stands 9190 fluorescence intensity (a.u.). Under “AATGTTTGACGCCGTTGACTTTTTTAAAAATGTTTGGCCGCGGAGTCACCTAGTGCAG” stands 29800 fluorescence intensity (a.u.). Under “GGAGGCGGTGGTGTTGGAGTTGGAGGGCGCGTGGAGGTGGCGGAGTCACCTAGTGCAG” stands 12900 fluorescence intensity (a.u.); under “GCGGGATCGCGCGGGCGGCGGCGGCGGCGGGGAGGGGATGCGGAGTCACCTAGTGCAG”, 16900 fluorescence intensity (a.u.); under “GGAGGTGGAAAATCTTTGTTTTTTTCCTGGTTACGATCTCCGGAGTCACCTAGTGCAG”, 9150 fluorescence intensity (a.u.). For “GGGTGGGCGTGATGGAGTTGGGTCGGCCGGGGTGTCCGGTCGGAGTCACCTAGTGCAG”, the binding signal is 14500 fluorescence intensity (a.u.). Under “TTGTCTTCCTTTGTTTCGACTGGTCCAGTTTCGTCCTCTCCGGAGTCACCTAGTGCAG” stands 10300 fluorescence intensity (a.u.); under “CGCACTGGCGGGGCTTGGAGCTGGGGTTTCTAGGGTTTGGCGGAGTCACCTAGTGCAG”, 8980 fluorescence intensity (a.u.); under “CTGCGCTCTCCATTGTTTTGTGTTGTGTTTGTTTGCAGTCCGGAGTCACCTAGTGCAG”, 17700 fluorescence intensity (a.u.). The result for “TTCTTGGCTTGGCTCCTCTGGTGTTCTTGTGCTCTGGGTTCGGAGTCACCTAGTGCAG” reads 9970 fluorescence intensity (a.u.); that for “GTGGGTGGTTGGTGGTGGTGGTGGTGGTGGTGATCTTTGGCGGAGTCACCTAGTGCAG”, 23900 fluorescence intensity (a.u.); that for “CTTGGACCCACTTAATATGTTATATGGCTATTTCTAGTCACGGAGTCACCTAGTGCAG”, 8220 fluorescence intensity (a.u.). The result for “ATGTACTCCCTCCGTTTCAAAATGTTTGACACCGTTGACTCGGAGTCACCTAGTGCAG” reads 12300 fluorescence intensity (a.u.); that for “GTTTGAGGGTTTTTTGTTGGTTTAGAATCATCTTTTTCTTCGGAGTCACCTAGTGCAG”, 9210 fluorescence intensity (a.u.); that for “TAAAAAAGTCAACGGCGTTAAACATTTTGGGATGGAGGGACGGAGTCACCTAGTGCAG”, 11200 fluorescence intensity (a.u.).

As for “AGCCACCACAGCCATCGCCCGTTCTTCCCGCCGGCCTATCCGGAGTCACCTAGTGCAG”, the binding signal is 9990 fluorescence intensity (a.u.).

Turning to “CCTTTCCAAGTCGGTCGGGGTAGCTGGGTTGTCTCGCCGGCGGAGTCACCTAGTGCAG”, the binding signal was 12300 fluorescence intensity (a.u.).

As for “TTTTTACACGCGTTTTTTTTACATTGTCGTTTTTTTTTTGCGGAGTCACCTAGTGCAG”, the binding signal was 13500 fluorescence intensity (a.u.). Under “AATACTTGCGAGCTCCGATCTCTTCTTCTTCTTCGTGAGCCGGAGTCACCTAGTGCAG” stands 8180 fluorescence intensity (a.u.); under “TATATATATATATATATATATATATATATATATATATATCCGGAGTCACCTAGTGCAG”, 8650 fluorescence intensity (a.u.). Under “ACATGTGGGGCCTATTTATTTCTTTTTTTTTAAAAAAAAACGGAGTCACCTAGTGCAG” stands 8480 fluorescence intensity (a.u.); under “GGATGGGTTATATCTAGTATTGTGGTTGGGACTGCCTATACGGAGTCACCTAGTGCAG”, 11100 fluorescence intensity (a.u.); under “TTTAAATGTATCATGTCATTGACTTTTTTATAATATTTGACGGAGTCACCTAGTGCAG”, 8120 fluorescence intensity (a.u.).

For “ATGTCCCTAATTACTGCGTTTTCCATTTTGCTGTTTTTTACGGAGTCACCTAGTGCAG”, the binding signal is 16500 fluorescence intensity (a.u.). Under “GCCGGCTAAACTGGCTTATTGTACTTGCTCTTACTTGACTCGGAGTCACCTAGTGCAG” stands 9430 fluorescence intensity (a.u.). The result for “GCGGTGATGACAGACGGGAGAGGGAGGGTTTTTTTTGTTACGGAGTCACCTAGTGCAG” reads 18200 fluorescence intensity (a.u.); that for “GAACAGCTCAGCTCACCGCATCCTTTGACTTTTTAACCAGCGGAGTCACCTAGTGCAG”, 18100 fluorescence intensity (a.u.).

Take “GGATTCGGAGGCGGGTGGGAGTGGGAGAGTGAGAGGGGCTCGGAGTCACCTAGTGCAG”: the binding signal was 16200 fluorescence intensity (a.u.). Consider “AATTTTGACTTTTTCTTGACTAATTAGGCCATCCGATGGGCGGAGTCACCTAGTGCAG”, for which the binding signal was 17800 fluorescence intensity (a.u.). Turning to “CTTTAGTTAAAGTCAAAGTGCTTCAAGTTTGACTAAGTTTCGGAGTCACCTAGTGCAG”, the binding signal was 9150 fluorescence intensity (a.u.). The result for “AGAGGTGGAAGGGGATGGGGAGAAAAAAAAGGAGAGGGGACGGAGTCACCTAGTGCAG” reads 8410 fluorescence intensity (a.u.).

“ATATATATATATATATATATATATATATATATAGGGACAGCGGAGTCACCTAGTGCAG”: the binding signal is 9530 fluorescence intensity (a.u.). Under “AATCTGTGGCGATAACCTGTATGCTCACACACTTGCCTCTCGGAGTCACCTAGTGCAG” stands 8610 fluorescence intensity (a.u.); under “TCATTCTTTTTCTCAATGTACTTGGATTTTTTTCATGTTTCGGAGTCACCTAGTGCAG”, 12200 fluorescence intensity (a.u.).
